This note sets out measurements from PubChem BioAssay (NCI).

Test in all cases: NCI-60 one-dose screen, 48 h (100 = growth as untreated, 0 = no growth, -100 = all killed)
Common to all, as to conditions: 10 µM unless noted

Assay [1] concerns RPMI-8226 leukemia.
The subject of assay [2] is OVCAR-8 ovarian.
The subject of assay [3] is OVCAR-5 ovarian.
Assay [4] concerns OVCAR-4 ovarian.
In assay [5] the test system is SK-OV-3 ovarian.
Assay [6] deals with IGROV1 ovarian.
The subject of assay [7] is OVCAR-3 ovarian.
Assay [8] has as its system HS 578T breast.
The test system of assay [9] is NCI/ADR-RES ovarian.
Assay [10] concerns T-47D breast.
The test system of assay [11] is BT-549 breast.
The test system of assay [12] is MDA-MB-435 melanoma.
Assay [13] deals with SW-620 colon.
In assay [14] the test system is MCF7 breast.
Assay [15] deals with HCT-116 colon.
The test system of assay [16] is KM12 colon.
The test system of assay [17] is HCC-2998 colon.

This is part of a sample that, as a whole, favours compounds with a hit. Of some 83,000 tested, about 20% had one in any assay.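 96-well plates, one dose, 48 hours. Percent growth reported; active if below 10.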 Unmarked numbers belong to inactive results. The source made the active and inactive calls.

Regarding `Oc1[nH]c2ccccc2c1/C=c1/ccc2c(c1)N=C(c1cc(F)cc(F)c1)N=2`, the growth is 27.5% in assay [1]; 76.9% in [2]; 85% in [3]; 57.8% in assay [4]; 85% in assay [5]; 63.3% in assay [6]. Moreover, the growth in [7] was 55.9%; in assay [8], 69.4%; in [9], 61.4%; in assay [10], 40.3%; in assay [11], 40.4%; in [12], 25.2%. In addition, the growth in assay [13] was 36.4%; in assay [14], 25.1%; in assay [15], 28.7%; in [16], 34%.

Take `O=C(Nc1nc(-c2ccccc2)cs1)c1cc(O)c(O)c(O)c1`: the growth in assay [1] is 17.8%; in assay [2], 39%; in assay [3], 89.4%; in assay [4], 44.5%; in assay [5], 70%; in assay [6], 33.2%. Also, the growth in assay [7] was 22.3%; in assay [8], 73.6%; in assay [9] it was 47%; in [10], 31.2%; in assay [11] it was 46%; in [12] it was 61%. The growth was 39.7% in assay [13], 58.4% in [14], 25.9% in assay [15] and 64.7% in [16].

Regarding `COc1cc(OC)c2cc(C(=O)O)c(=O)oc2c1`, the growth in assay [1] is 43%; in [2], 94.4%; in assay [3] it was 106%; in [4], 130%; in [5], 99.9%; in [6] it was 55.2%. Further, the growth in assay [7] is 102%; in assay [8], 134%; in assay [9], 112%; in [10], 99.4%; in assay [11], 77.5%; in assay [12], 76.8%. In addition, the growth in assay [13] was 103%; in [14] it was 94.2%; in [15] it was 103%; in [16], 114%.

For the molecule `COc1cc(/C=C2\CCC/C(=C\c3ccc(OCC4CO4)c(OC)c3)C2=O)ccc1OCC1CO1` (stereo not drawn), the growth in [1] was -2.29% (active); in assay [2] it was 0.499% (active); in assay [3], 86%; in assay [4] it was 47.1%; in assay [5] it was 20.1%; in assay [6], -12.6% (active). In addition, the growth in assay [7] is -22.8% (active); in [8], 23.4%; in assay [9], 56.8%; in assay [10] it was 46.3%; in assay [11], 30.3%; in assay [12] it was -32.3% (active). The growth in assay [13] was -23% (active); in assay [14] it was -6.99% (active); in [15] it was -54.7% (active); in assay [16], -0.568% (active).

As to `NCCCc1nnc(CCC(=O)c2nc3ccccc3[nH]2)o1`, the growth is 101% in assay [1]; 110% in [2]; 104% in assay [3]; 104% in assay [4]; 106% in [5]; 104% in [6]. Besides, the growth in [7] is 119%; in assay [8] it was 112%; in [9] it was 97.9%; in assay [10] it was 97.7%; in [11] it was 103%; in assay [12], 105%. Besides, the growth is 108% in assay [13]; 91.4% in assay [14]; 100% in assay [15]; 98.1% in assay [17]; 115% in assay [16].

Take `C/C(=N/N=C(N)N)c1ccc(N)cc1`: the growth in assay [1] was 190%; in [2] it was 111%; in assay [3], 105%; in assay [4], 100%; in assay [5], 105%; in assay [6], -12.3% (active). Moreover, the growth in [7] is 93.1%; in assay [8], 73.3%; in assay [9] it was 103%; in [10], 94.7%; in assay [11], 70.1%; in [12] it was 49%. Moreover, the growth was 97% in assay [13], 81.3% in [14], 103% in [15] and 96% in assay [16].

Regarding `O=C1Nc2ccc(F)cc2/C1=C/c1nc(-c2ccc(F)cc2)n2ccccc12`, the growth in [1] is 117%; in [2], 97.7%; in assay [3], 94.7%; in assay [4], 96.3%; in assay [5] it was 108%; in assay [6] it was 97.8%. Also, the growth was 112% in assay [7]; 100% in [8]; 112% in assay [9]; 96.6% in assay [10]; 96.8% in assay [11]; 85% in assay [12]. The growth was 80.1% in [13]; 85.6% in [14]; 91.1% in assay [15]; 108% in [17]; 87.6% in [16].

In the case of `NS(=O)(=O)c1ccc(NC2=C(Cl)C(=O)c3ccccc3C2=O)cc1`, the growth was 61.2% in [1]; 88.6% in assay [2]; 102% in assay [3]; 94.4% in assay [4]; 90.2% in [5]; 75.3% in assay [6]. The growth in assay [7] was 98%; in [8] it was 142%; in [9] it was 93.6%; in assay [10] it was -48.3% (active); in assay [11] it was 84.4%; in assay [12] it was 124%. Moreover, the growth in assay [13] was 95%; in assay [14], 72.8%; in assay [15], 65%; in [16], 123%.

Turning to `O=C(C(=O)N1CCOCC1)c1ccc(OC2OC(CO)C(O)C(O)C2O)cc1` (stereo not drawn), the growth in assay [1] was 111%; in assay [2], 100%; in [3] it was 98.2%; in assay [4], 116%; in assay [5], 100%; in assay [6], 117%. Besides, the growth is 110% in assay [7]; 125% in [8]; 113% in assay [9]; 96% in [10]; 108% in assay [11]; 108% in assay [12]. Moreover, the growth in assay [13] is 105%; in [14], 95.2%; in assay [15], 105%; in assay [17], 127%; in [16], 112%.

For the molecule `Oc1ccccc1/C=N\Nc1ccccc1`, the growth in assay [1] is 43.7%; in assay [2] it was 52%; in assay [3] it was 55.5%; in [4] it was 84%; in [5] it was 108%; in [6], 57.3%. The growth in assay [7] is 79.1%; in [8], 80.8%; in [9], 44.1%; in [10], 44.5%; in [11], 65.1%; in [12], 28.6%. Also, the growth in assay [13] was 34.5%; in assay [14], 61.1%; in assay [15], 68.6%; in assay [16] it was 19.8%.
